The campaign covered roughly 370,000 compounds. About 3,000 (0.81%) were called active. For the sample, actives were picked, then their nearest neighbours and some compounds at random. A number with no mark means an inactive call.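 The calls were made as follows: active = activity above about 14% (limit read from the data; passing the limit was not always enough); inactive = the rest.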
These compounds were tested against Nuclear receptor subfamily 1 group D member 1 (Homo sapiens) (UniProt P20393) (assay: Rev-erbα–DNA interaction modulation – biochemical, FITC-DNA, fluorescence polarization, uHTS, primary screen (AID 1259318;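 also: 0% = DMSO wells with 35 nM protein and 100% = DMSO wells with 750 nM protein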)). Details: Rev-erbα–FITC-DNA binding, 90 min, at 10 µM, hits give high values.
Nuclear receptor subfamily 1 group D member 1 (Homo sapiens), sequence (P20393 whole entry, looked up): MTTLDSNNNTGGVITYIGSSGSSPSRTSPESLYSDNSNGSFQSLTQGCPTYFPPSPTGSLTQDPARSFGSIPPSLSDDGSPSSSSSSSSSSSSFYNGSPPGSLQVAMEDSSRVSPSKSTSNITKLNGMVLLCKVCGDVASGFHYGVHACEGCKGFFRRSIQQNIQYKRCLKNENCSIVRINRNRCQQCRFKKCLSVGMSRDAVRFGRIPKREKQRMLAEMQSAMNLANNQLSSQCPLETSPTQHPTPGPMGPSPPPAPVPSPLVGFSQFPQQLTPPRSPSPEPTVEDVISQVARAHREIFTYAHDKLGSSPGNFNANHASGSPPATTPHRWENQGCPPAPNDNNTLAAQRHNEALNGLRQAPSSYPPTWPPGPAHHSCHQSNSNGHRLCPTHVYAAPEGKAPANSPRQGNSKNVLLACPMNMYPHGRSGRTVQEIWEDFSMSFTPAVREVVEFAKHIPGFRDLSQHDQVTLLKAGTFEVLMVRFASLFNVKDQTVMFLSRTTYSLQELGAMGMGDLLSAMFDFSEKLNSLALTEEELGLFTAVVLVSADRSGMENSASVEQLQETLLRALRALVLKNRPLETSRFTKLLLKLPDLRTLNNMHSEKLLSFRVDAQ
Compound `CCOC(=O)C1=C(C)OC(N)=C(C(=O)OC)C12C(=O)Nc1ccc(Br)cc12` (stereo not given) has an activity of 4.04%.
`CCN(CC)C(=O)[C@@H]1C=C2c3cccc4[nH]c(Br)c(c34)C[C@H]2N(C)C1` showed an activity of -1.01%.
`CCOCCc1c(O)[nH]c(=S)[nH]c1=O` gave an activity of -0.86%.
For `COc1ccccc1N=Nc1c(O)[nH]c(=S)[nH]c1=O`, the activity was 28.1% (active).
With `c1ccc2sc(SNC3CCCCC3)nc2c1` the activity was 6.27%.
With `CC(=O)O[C@H]1CC[C@@]2(C)C(=CCC3C2CC[C@]2(C)C(=O)CCC32)C1` (stereo not given in full) the activity was 2.71%.
For `O=C1N=c2ccccc2=C/C1=C\c1c(O)[nH]c(=S)[nH]c1=O`, the activity was -4.55%.
In the case of `COC(=O)CN(CCCl)P1(=O)OCCCN1CCCl` (stereo not given), the activity was 15.9% (active).
In the case of `C=CCNCCCCCCCCCC` (tested in a mixture with another compound), the activity was -9.67%.
With `CCC(C)C(=O)O[C@H]1[C@H](O)C2C(CN3CC(C)CCC3[C@@]2(C)O)C2C[C@]34O[C@]5(O)C(OC(=O)C(C)(O)CC)CC[C@@]3(C)C5[C@H](OC(C)=O)[C@@H](OC(C)=O)C4[C@@]21O` (stereo not given in full) the activity was -4.52%.
